This is part of a sample that, as a whole, favours compounds with a hit. Of some 83,000 tested, about 20% had one in any assay.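 The endpoint reported here, percent growth, reads 100 for growth as untreated, 0 for no net growth and -100 for all cells dead.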 Activity calls are given as the source filed them.
Each compound was assayed on A498 renal (assay: NCI-60 one-dose screen, 48 h (100 = growth as untreated, 0 = no growth, -100 = all killed)). Conditions: 10 µM unless noted.
Experimental: Growth inhibition of the A498 human tumor cell line is measured as a screen for anti-cancer activity. Cells are grown in 96 well plates and exposed to the test compound for 48 hours. Compounds are tested at a single concentration, which is 10^-5 M for most compounds. The reported endpoint is percent growth (GI% or GIPRCNT), where numbers from 0 - 100% represent growth inhibition, and numbers from -100% - 0 represent cell death. For example, a value of 40 represents 60% growth inhibition. A value of 0 means no net growth occurred over the course of the experiment. A value of -40 indicates 40% of cells at the beginning of the experiment died by the end of the experiment. A value of -100 means all cells are dead at the end of the experiment.
NCI-60 Human Tumor Cell Lines Screen was performed using the standard one-dose NCI protocol, which is described in more detail at https://dtp.cancer.gov/discovery_development/nci-60/default.htm.
Compounds with GIPRCNT values below 10 were considered active. Activity score was based on GIPRCNT using the following formula: […]
Score is 0 for GIPRCNT values of 100 or above, 50 for GIPRCNT values of 0, and 100 for GIPRCNT values of -100.
For `CN(C)c1ccc(/C=C2\C=C(c3ccccc3)N(CCc3ccccc3)C2=O)cc1`, the growth was 72.8% (inactive).
In the case of `CCN(CC)CCCNC(=O)c1ccc(N)cc1`, the growth is reported as 66.3% (inactive).
In the case of `COc1ccc(OC)c(C(=O)Nc2cccc(-c3cc(=O)c4ccccc4o3)c2)c1`, the growth is reported as 92.4% (inactive).
With `Cc1ccc(NSc2ccccc2[N+](=O)[O-])cc1` the growth was 6.22% (active).
For `CN1C[C@@H](c2ccc(Cl)cc2)[C@]2(NC(=S)N(c3ccc(F)c(Cl)c3)C2=O)[C@@]12C(=O)NC1C=CC(Cl)=C[C@H]12` (stereo not given in full), the growth was 66.8% (inactive).
In the case of `CCOC(=O)c1ccc(-c2ccc3cc(OC)ccc3c2)nc1C`, the growth is reported as 99.8% (inactive).
For `NC(=Nc1ccc(N)cc1)C(N)=Nc1ccc(N)cc1`, the growth was 91.3% (inactive).
`N#Cc1cnn2c(-c3ccc(Cl)cc3)nc(NC3CC3)nc12` was tested, and the growth was 84.5% (inactive).
With `CC1(C)C(=O)/C(=C\c2cccnc2)C[C@]2(C)[C@H]3CC=C4[C@@H]5C[C@@](C)(C(=O)O)CC[C@]5(C)CC[C@@]4(C)[C@]3(C)CC[C@@H]12` the growth was 100% (inactive).
`COc1ccc(N=c2nc3sc4cc(Cl)ccc4n3c(N)c2C#N)cc1` was tested, and the growth was 100% (inactive).
`Cc1cnc(Nc2ccc(N3CCN(C)CC3)cc2)nc1Nc1ccc(Cl)c(NS(=O)(=O)C(C)(C)C)c1` was tested, and the growth was -85.4% (active).
`O=c1[nH]nc(-c2ccc(Cl)cc2)cc1Cc1ccccc1` was tested, and the growth was 110% (inactive).
`Cc1ccc(S(=O)(=O)NN/C(N)=N\S(=O)(=O)c2cc(C)c(Cl)cc2SCc2ccccc2)cc1` was tested, and the growth was 91% (inactive).
For `CCN(CC)c1ccc(Nc2ccc(CC(=O)c3ccccc3)cc2)cc1`, the growth was 99.7% (inactive).
`CCCCOc1nc2ccc(Cl)cc2cc1/C=C/C(=O)/C=C1/CC(c2cc3cc(Cl)ccc3nc2OCCCC)Nc2ccccc2N1` (stereo not given) was tested, and the growth was 102% (inactive).
`Nc1ccc(S(=O)(=O)Nc2ccsc2-c2nc(-c3ccccc3)no2)cc1` was tested, and the growth was 61.2% (inactive).
With `C=C1c2c(C)nn(-c3ccc(NC(C)=O)cc3)c2N(C)C23CC1C1(C)c4c(C)nn(-c5ccc(NC(C)=O)cc5)c4N(C)C(C)(CC12)C3` (stereo not given) the growth was 60.3% (inactive).
In the case of `O=C1C=CC(=Nc2cc(Br)c(O)c(Br)c2)C=C1`, the growth is reported as 97.2% (inactive).
With `C[C@@H]1CC[C@@H]2[C@@H]1[C@H](OC(=O)/C=C/c1ccccc1)[C@]1(CCCOCCOCCOCCOC(=O)CCCC[C@@H]3SC[C@@H]4NC(=O)N[C@@H]43)C[C@@H](OC(=O)CO)[C@@]2(C)O1` the growth was 97.1% (inactive).
In the case of `CC(C)OC(=O)NNC(=O)c1ccncc1`, the growth is reported as 119% (inactive).
In the case of `Clc1ccc(/C=N\N=c2\scc(-c3ccc(Cl)cc3)n2/N=C/c2ccc(Cl)cc2)cc1`, the growth is reported as 92.1% (inactive).
With `COc1ccc(/C=C(\C#N)n2nnc3cc(F)c(F)cc32)c(OC)c1OC` the growth was 91% (inactive).
In the case of `CNC(=O)c1c(NC(=O)c2ccc(C(C)(C)C)cc2)sc2c1CCC(=O)C2`, the growth is reported as 12.6% (inactive).
In the case of `CN(C)c1ccc(/C=N/NC(=O)COc2cc(=O)n(C)c3ccccc23)cc1`, the growth is reported as 104% (inactive).
`C/C(=N\NC(N)=S)c1nc2ccc(Cl)cc2[nH]1` was tested, and the growth was 53.3% (inactive).
For `COc1ccc(/C(C)=N/NS(=O)(=O)c2ccc(C)cc2)cc1OC`, the growth was 87.2% (inactive).
`CC(=O)C(C(C)=O)c1nc2sc3cc(Cl)ccc3n2c(=N)c1C#N` was tested, and the growth was 84.5% (inactive).
For `CCN(CC)CC(=O)Nc1cccc(C(=O)OC(C)C)c1`, the growth was 140% (inactive).
With `COc1cccc(-c2nc3sccn3c2-c2ccnc(NCCNS(=O)(=O)c3c(Cl)cccc3Cl)c2)c1` the growth was 48.6% (inactive).
With `Nc1c(C(=O)Nc2ccccc2)sc2nc3c(cc12)CCCCCC3` the growth was -0.375% (active).
For `c1ccc(-c2oc3ccccc3c2-c2ccccc2)cc1`, the growth was 89.9% (inactive).
With `CCn1nc(C#Cc2c(C)ccc3c(Nc4ccc(Cl)cc4)nccc23)c2c(N)ncnc21` the growth was 11.7% (inactive).
With `O=C(Nc1cccc2[nH]c(C(F)(F)F)nc12)c1cc(Cl)ccc1Cl` the growth was -7.02% (active).
For `N#Cc1cnn2c(-c3ccc(Cl)cc3)nc(NCCc3ccccc3)nc12`, the growth was 101% (inactive).
With `CC(C)n1nc(C#Cc2cccc(O)c2)c2c(N)ncnc21` the growth was -84.9% (active).
`CN(C)c1ccc2cc(-c3ccccc3F)c(N)nc2c1` was tested, and the growth was -7.09% (active).
With `c1ccc2c(c1)ncn2-c1nc2ccccc2n2c1nc1ccccc12` the growth was 82.4% (inactive).
In the case of `CN1C[C@@H](c2ccc(Cl)cc2)[C@]2(NC(=S)N(c3ccccc3)C2=O)[C@@]12C(=O)NC1C=CC(Br)=C[C@H]12` (stereo not given in full), the growth is reported as 80.2% (inactive).
`C=C(C)[C@@H]1CC[C@]2(CO)CC[C@]3(C)[C@H](CC[C@@H]4[C@@]5(C)C=C(C#N)C(=O)C(C)(C)[C@@H]5CC[C@]43C)[C@@H]12` was tested, and the growth was -0.306% (active).
For `CCC(=O)OC1=C(C)SC2=NC(c3ccc(Cl)c(Cl)c3)=CC(c3cc(OC)c(OC)c(OC)c3)N21` (stereo not given), the growth was 116% (inactive).

From PubChem BioAssay (NCI)
